Screens: PubChem, National Center for Advancing Translational Sciences (NCATS)
Only some compounds are listed: those with a hit (about 17% of all), similar ones and a draw of the others.
HepG2 viability: counter-screen for TGF-b inhibitors: cytotoxicity in HepG2 cells; 410,000 tested, 0.76% active; Potency, µM (top dose mostly 46.1 µM), hits mostly cytotoxic; HepG2 CAGA-GFP viability, ATP luminescence, 18 h
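CellTiter-Glo luminescence gave cytotoxicity after 18 hours at 37 degrees C. The cells were HepG2 CAGA-GFP in 1% FBS DMEM, stimulated with 500 pg/mL TGF-beta after compound addition. %Activity was normalised to no-cell wells (complete cell-killing) and DMSO (no toxicity), and curves were fitted and classified.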
DT40 TDP1 CPT: DT40-hTDP1 cell growth loss with CPT; chicken DT40 Tdp1-/-;hTDP1 cells + 20 nM CPT, ATP luminescence, 48 h; Potency, µM (series often up to 46.2 µM), hits mostly inhibitors; 420,000 tested, 12% active; also: nearly all actives have a fitted effect of over 55% in size
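Chicken DT40 Tdp1-/- cells complemented with human TDP1, 400 cells/well, exposed to compounds plus 20 nM camptothecin for at least 48 h at 37 C; viability read as ATP content by CellTiter-Glo luminescence.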
ATXN2 expr inh: ATXN2 expression inhibition; HEK-293 ATXN2-luciferase reporter, luminescence, 24 h; Potency, µM (series often up to 57 µM), actives largely listed as inhibitors; 360,000 tested, 0.72% active; also: nearly all actives have a fitted effect of over 55% in size
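qHTS (up to 57 uM final) was run with 24 h compound exposure of reporter cells at 37 °C. Each well was multiplexed: SteadyGlo luminescence measured ATXN2-luciferase expression after a fluorogenic Gly-Phe-AFC viability readout (25 uM final).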
ATXN viability: reduces viability in counter-screen for ATXN expression inhibitors; Potency, µM (top dose mostly 56.7 µM), actives largely listed as cytotoxic; 400,000 tested, 0.49% active; AID 651635; S2 cells (HEK-293 line with an ATXN2-luciferase reporter) viability, CellTiter-Fluor protease fluorescence, 24 h; also: nearly all actives have a fitted effect of over 40% in size
TGFb inhibitor: inhibitors of TGF-b signaling | HepG2 CAGA-GFP TGF-b/SMAD3 reporter, GFP fluorescence, 18 h; TGF-beta stimulated, 500 pg/mL final | Potency, µM (titrated, usually from 46.1 µM), most hits filed as inhibitors | 410,000 tested, 1.2% active | AID 588855; also: nearly all actives have a fitted effect of over 65% in size
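HEPG2 CAGA-GFP reporter cells (1000/well, DMEM with 1% FBS) received compounds, then recombinant TGF-beta at 500 pg/mL final for 18 hours at 37 degrees C. Per-cell GFP summed per well was normalised to unstimulated and stimulated DMSO controls before curve fitting.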
TDP1 cell noCPT: qHTS for Inhibitors of human tyrosyl-DNA phosphodiesterase 1 (TDP1): qHTS in cells in absence of CPT; 420,000 tested, 15% active; Potency, µM (doses to about 46.2 µM), actives largely listed as inhibitors; DT40 Tdp1-/- hTDP1 cells, no CPT, ATP luminescence, 48 h; also: nearly all actives have a fitted effect of over 55% in size
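Chicken DT40 Tdp1-/- cells complemented with human TDP1, screened without camptothecin (DMSO vehicle only), 400 cells/well. Compounds pin-transferred, cells incubated at 37 °C for at least 48 hr. Growth read as ATP-dependent luminescence (CellTiter-Glo, 30 min at RT).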
Hits are given with their value; n = inactive; u = inconclusive; x = not tested or not shown; [ ] = dose if it differs, or a comment. Calls follow the shape of the dose curve; as a rule, active = well fitted curve in the direction sought with a large enough effect; inconclusive = small, poorly fitted or top-dose-only effect, or another doubt; inactive = no such curve, though single readings can be large; an effect the other way counts as inactive or inconclusive.

SMILES | HepG2 viability | DT40 TDP1 CPT | ATXN2 expr inh | ATXN viability | TGFb inhibitor | TDP1 cell noCPT
COC(=O)c1cc(NC(=O)Nc2cccc(Cl)c2)ccc1Cl | n | 16µM | u | n | 16µM | 18µM
COC(=O)c1ccc(C23CC4(C2)[C@H](CN(Cc2cccnc2)[C@@H]4c2ccccc2)C3c2ccc(C(F)(F)F)cc2)cc1 (some centres not stated) | n | 23µM | n | u | n | 13µM
CCCCc1c(-c2ccccc2OC)ncn1CCc1cccc(Cl)c1 | x | 16.4µM | n | x | x | 20.6µM
COC(=O)c1ccc(S(=O)(=O)NCCSc2nnc3c4ccccc4n(C)c3n2)cc1 | n | u | n | n | n | 15µM
Cc1ccc(NS(=O)(=O)N2CCOCC2)c(C)c1 | n | n | n | n | n | n
CC1(Cc2ccc3ccccc3n2)C(=O)Nc2ccc(OC(F)(F)F)cc21 (configuration not stated) | n | u | n | n | n | u
CS(=O)(=O)c1sc(C#N)c2c1C(=O)CC(c1ccccc1)C2 (configuration not stated) | n | 0.517µM | 5.01µM | 6.31µM | u | 0.517µM
CN(CCO)c1nc(-c2cccs2)nc2ccccc12 | x | 18µM | x | x | x | u
CC1=CCC2COC(c3ccc[n+](Cc4ccccc4)c3)C1C2 (configuration not stated) | n | 3.7µM | n | n | n | 2.9µM
Cc1ccc(Nc2nc(NCCO)nc3c2cnn3C)cc1Cl | n | 20.6µM | x | u | n | 14.6µM
Cc1cccc(NC(=O)COC(=O)c2cc3ccccc3oc2=O)c1 | n | n | n | n | n | n
CSc1ccc(C(=O)C2CCCN(S(=O)(=O)c3c(C)noc3C)C2)cc1 (configuration not stated) | n | u | n | n | n | u
O=[N+]([O-])c1ccc(NN=Cc2ccc(O)cc2)nc1 | n | n | n | n | n | n
CSc1ncc(Cl)c(C(=O)N(Cc2ccccc2Cl)C2CCS(=O)(=O)C2)n1 (configuration not stated) | n | n | n | n | n | n
COc1ccc(NC(=O)C2=CC(c3ccc(C)cc3)=NS(=O)(=O)N2C)cc1OC | n | 23.1µM | n | u | n | 20.6µM
COc1ccc(-c2nc3ccccc3s2)cc1NC(=O)c1cccc(F)c1 | n | u | n | n | n | u
O=C(Cc1ccc(-c2ccccc2)cc1)OCC(=O)N1CCCC1=O | n | n | n | n | n | n
Oc1c(C(c2ccccc2F)N2CCN(c3ccccc3F)CC2)sc2nc(-c3ccco3)nn12 (configuration not stated) | n | n | n | n | u | n
O=S(=O)(c1ccccc1Br)N(CC(O)COCc1ccccc1)C1CC1 (configuration not stated) | n | u | n | n | n | n
COc1ccc(N2CC(C(=O)Nc3cc(C(F)(F)F)ccc3N3CCCC3)CC2=O)c(OC)c1 (configuration not stated) | n | u | n | u | n | 23µM
CCc1ccccc1NC(=O)Nc1cc(C(=O)NCc2cccc(F)c2)ccc1N1CCCC1 | n | 3.26µM | n | u | n | 2.59µM
Cc1ccc(S(=O)(=O)C(CNC(=O)C(=O)NCCc2ccccc2)c2cccs2)cc1 (configuration not stated) | n | 16.4µM | n | n | n | 14.6µM
CC(C)C(c1nnnn1C(C)(C)C)N1CCN(c2cccc(Cl)c2)CC1 (configuration not stated) | n | 18.4µM | n | n | n | 13µM
COc1ccc(-c2[nH]ncc2/C=N\NC(=O)c2ccc(C(C)(C)C)cc2)cc1OC | n | u | n | n | n | 25.9µM
COc1ccc(N2Cc3cccc(C(=O)Nc4ccc(C(C)C)cc4)c3C2=O)cc1 | n | n | n | n | n | n
SMILES | HepG2 viability | DT40 TDP1 CPT | ATXN2 expr inh | ATXN viability | TGFb inhibitor | TDP1 cell noCPT
O=[N+]([O-])c1ccccc1N=Nc1c(O)[nH]c2ccc(F)cc12 | n | n | n | u | n | n
CC1(Cc2cc(Cl)ccc2C(F)(F)F)C(=O)Nc2cc(C(F)(F)F)ccc21 (configuration not stated) | 18µM | 23µM | n | u | u | 15µM
CC(=O)Nc1ccc(OS(=O)(=O)c2ccccc2C)cc1 | n | n | n | u | n | u
CN(C)S(=O)(=O)N1CCC(Oc2ccc(C(=O)NCc3cnn(C)c3)cc2)CC1 | n | n | n | n | u | 21µM
COc1ccc(Br)cc1CN1CCN(C(=O)c2ccc(OC)c(OC)c2)CC1 | n | u | n | n | u | n
Cc1c(C)c2c(c(C)c1O)CCC(C)(C(=O)O)O2 (configuration not stated) | n | n | n | n | n | n
CNCCN(C)c1nc(-c2cccs2)nc2ccccc12 | x | u | x | x | x | 22µM
CCn1c(C)nc2cc(C(=O)N/N=C(\C)c3ccccc3O)ccc21 | n | 3.7µM | x | x | n | 2.9µM
COc1ccc(OC)c(NC(=S)NCc2ccco2)c1 | n | n | n | n | n | n
Cc1cc(CNC(=O)COc2ccccc2F)c2ccccc2n1 | n | 15µM | n | n | n | u
COc1ccc(-c2nc(C)c(CCNC(=O)c3cccs3)s2)cc1OC | n | x | n | n | n | x
CCCNC(=O)C1(C)CCCN(Cc2ccccc2C#N)C1 (configuration not stated) | n | u | n | n | n | u
COc1cc(C2C(C#N)=C(N)N(c3sc4c(c3C#N)CCCC4)C3=C2C(=O)CC(C)(C)C3)cc(OC)c1OC (configuration not stated) | n | 21µM | n | n | n | 16µM
Cn1c(=O)[nH]c(=O)c2c1nc(CN1CCN(c3cccc(Cl)c3)CC1)n2CCCc1ccccc1 | n | u | n | n | u | u
COc1ccc(Br)cc1C(=O)Nc1cccc(-c2nnc(-c3ccco3)o2)c1 | n | 23µM | u | n | n | u
COc1cc(Cl)c(C)cc1NC(=O)CCc1c(C)nc2cc(-c3cccc(F)c3)nn2c1C | n | n | n | n | n | n
COc1cc(CN(C(=O)c2cccc(C)c2)c2ccccn2)cc(OC)c1OC | n | 13µM | n | n | n | 13µM
Cc1cc2ccccn2c1C(=O)c1ccc(Cl)c([N+](=O)[O-])c1 | n | 20.6µM | n[11.3 µM] | n | u | u
CC1CCCN(S(=O)(=O)c2ccc3[nH]c4c(c3c2)CCCC4)C1 (configuration not stated) | n | 20.6µM | n | n | u | u
CSCC[C@H](NC(=O)c1ccc(Cl)c(S(=O)(=O)N2CCCC2)c1)c1nc2ccccc2[nH]1 | n | u | n | n | n | u
